Measurements published in PubChem BioAssay (NCI).
About 79,000 compounds went through this panel and 15% of them were active in at least one assay; those are over-represented in the sample as a whole. Active and inactive are the calls of the source. Cut-off read from the data, not from the text of the source: active = growth inhibition above about 70%; inactive = the rest.

Experiments:
[1] = NCI Yeast Anticancer Drug Screen. Data for the rad52 strain (AID 147);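 note: 0% = growth of vehicle-treated control cultures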; conditions: S. cerevisiae rad52 mutant growth inhibition, stronger effect = higher value
Summary of the method: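 Vehicle-treated cultures served as the reference for growth inhibition of compound-exposed yeast bearing a DNA repair mutation.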

[2] = NCI Yeast Anticancer Drug Screen. Data for the wt1 strain (AID 149);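 note: 0% = growth of vehicle-treated wt1 cultures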; conditions: S. cerevisiae wt1 strain (SPY 50644) growth inhibition, stronger effect = higher value
Summary of the method: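 Growth inhibition read against vehicle controls after compound exposure of the wt1 yeast strain.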

[3] = NCI Yeast Anticancer Drug Screen. Data for the rad50EPP+ strain (AID 151);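 note: 0% = growth of vehicle-treated control cultures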; conditions: S. cerevisiae rad50 mutant strain, stronger effect = higher value
Summary of the method: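 In this screen, rad50EPP+ yeast were exposed to compounds. Growth inhibition was scored against vehicle-treated controls.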

[4] = NCI Yeast Anticancer Drug Screen. Data for the mgt1 strain (AID 153); conditions: S. cerevisiae mgt1 mutant growth inhibition, stronger effect = higher value
Summary of the method: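 mgt1 strain exposed; growth vs vehicle control recorded as inhibition.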

[5] = NCI Yeast Anticancer Drug Screen. Data for the rad50 strain (AID 155);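 note: 0% = growth of vehicle-only cultures of the same strain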; conditions: S. cerevisiae rad50 strain growth inhibition, stronger effect = higher value
Summary of the method: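 Readout: growth inhibition relative to vehicle-treated cultures. Compound exposure was carried out in a genetically defined yeast strain deficient in DNA damage repair.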

[6] = NCI Yeast Anticancer Drug Screen. Data for the mec2-1 strain (AID 157); conditions: S. cerevisiae mec2-1 strain, stronger effect = higher value
Summary of the method: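 Vehicle-treated cultures served as reference for growth inhibition of compound-exposed mec2-1 yeast.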

[7] = NCI Yeast Anticancer Drug Screen. Data for the rad14 strain (AID 159);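 note: 0% = growth of vehicle-treated control cultures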; conditions: S. cerevisiae rad14 strain growth inhibition, stronger effect = higher value
Summary of the method: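 Growth inhibition vs vehicle controls; genetically altered yeast strain (DNA damage repair defect) treated with test compounds.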

[8] = NCI Yeast Anticancer Drug Screen. Data for the sgs1 mgt1 strain (AID 161);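 note: 0% = growth of cultures given vehicle only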; conditions: S. cerevisiae sgs1 mgt1 strain, stronger effect = higher value
Summary of the method: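 Mutant yeast exposed to compound; growth scored against vehicle-only wells.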

[9] = NCI Yeast Anticancer Drug Screen. Data for the CLN2oe strain (AID 163);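 note: 0% = growth of vehicle-only control cultures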; conditions: S. cerevisiae CLN2oe strain, stronger effect = higher value
Summary of the method: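 Inhibition relative to vehicle-treated yeast is reported. Cells: strain with genetic alteration in cell-cycle control, grown with compound.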

[10] = NCI Yeast Anticancer Drug Screen. Data for the cln2 rad14 strain (AID 165);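 note: 0% = growth equal to vehicle treated cultures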; conditions: S. cerevisiae cln2 rad14 strain, stronger effect = higher value
Summary of the method: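 Each compound was tested on cln2 rad14 yeast. Inhibition of growth was calculated against vehicle-exposed controls.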

[11] = NCI Yeast Anticancer Drug Screen. Data for the bub3 strain (AID 167); conditions: S. cerevisiae bub3 mutant strain, stronger effect = higher value
Summary of the method: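 Readout: yeast growth inhibition, expressed relative to vehicle-only wells. The test organism is a mutant strain from a panel with lesions in DNA repair or checkpoint genes.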

[12] = NCI Yeast Anticancer Drug Screen. Data for the wt2 strain (AID 169);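 note: 0% = growth of vehicle-treated yeast cultures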; conditions: S. cerevisiae wt2 strain growth inhibition, stronger effect = higher value
Summary of the method: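 Inhibition of yeast growth was determined after compound treatment, normalised to controls receiving only vehicle.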

[13] = NCI Yeast Anticancer Drug Screen. Data for the mlh1 strain (AID 171);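 note: 0% = growth of vehicle-treated control cultures of the same strain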; conditions: S. cerevisiae mlh1 strain growth inhibition, stronger effect = higher value
Summary of the method: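 Vehicle-normalised growth inhibition of a repair- or checkpoint-altered yeast strain following compound treatment.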

[14] = NCI Yeast Anticancer Drug Screen. Data for the sgs1 strain (AID 173);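 note: 0% = growth of vehicle-only control cultures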; conditions: S. cerevisiae sgs1 mutant, stronger effect = higher value
Summary of the method: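 Screen format: yeast with repair or checkpoint alterations, compound exposure, growth read relative to vehicle.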

[15] = NCI Yeast Anticancer Drug Screen. Data for the mlh1 rad18 strain (AID 175); conditions: S. cerevisiae mlh1 rad18 strain growth inhibition, stronger effect = higher value
Summary of the method: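 Vehicle-treated cultures served as the reference for growth inhibition in a yeast strain carrying DNA damage repair alterations exposed to each compound.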

[16] = NCI Yeast Anticancer Drug Screen. Data for the rad18 strain (AID 177); conditions: S. cerevisiae rad18 mutant growth inhibition, stronger effect = higher value
Summary of the method: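 Test articles were incubated with altered yeast defective in DNA damage repair. Results are given as inhibition of growth versus vehicle.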

[17] = at 5.0 µM (retest, dose inferred, filed as 0.5)
[18] = at 50.0 µM (retest, dose inferred, filed as 5.0)

Measured: growth inhibition

O=c1c2ccccc2nc(-c2ccc(Cl)cc2)n1O
active: [1]; at 1.2 µM 81% | [1]; at 3.7 µM 95% | [1]; at 11.0 µM 96% | [1]; at 33.0 µM 96% | [1]; at 100.0 µM 94% | [2]; at 3.7 µM 89% | [2]; at 11.0 µM 96% | [2]; at 33.0 µM 96% | [2]; at 100.0 µM 96% | [3]; at 3.7 µM 85% | [3]; at 11.0 µM 91% | [3]; at 33.0 µM 91% | [3]; at 100.0 µM 90% | [4]; at 3.7 µM 90% | [4]; at 11.0 µM 94% | [4]; at 33.0 µM 94% | [4]; at 100.0 µM 93% | [5]; at 1.2 µM 80% | [5]; at 3.7 µM 93% | [5]; at 11.0 µM 96% | [5]; at 33.0 µM 95% | [5]; [18] 98% | [5]; at 50.0 µM 97% | [5]; at 100.0 µM 95% | [6]; at 11.0 µM 83% | [6]; at 33.0 µM 84% | [6]; [18] 97% | [6]; at 50.0 µM 96.7% | [6]; at 100.0 µM 88% | [7]; at 1.2 µM 98% | [7]; at 3.7 µM 98% | [7]; at 11.0 µM 98% | [7]; at 33.0 µM 98% | [7]; at 100.0 µM 98% | [8]; [18] 98% | [8]; at 50.0 µM 96.7% | [9]; at 33.0 µM 73% | [9]; at 100.0 µM 71% | [10]; [18] 84% | [10]; at 50.0 µM 87.8% | [11]; at 3.7 µM 75% | [11]; at 11.0 µM 78% | [11]; at 33.0 µM 82% | [11]; [18] 97% | [11]; at 50.0 µM 87.5% | [11]; at 100.0 µM 72% | [12]; at 1.2 µM 92% | [12]; at 3.7 µM 96% | [12]; at 11.0 µM 96% | [12]; at 33.0 µM 96% | [12]; at 100.0 µM 96% | [13]; at 1.2 µM 72% | [13]; at 3.7 µM 90% | [13]; at 11.0 µM 93% | [13]; at 33.0 µM 92% | [13]; at 100.0 µM 94% | [14]; at 1.2 µM 96% | [14]; at 3.7 µM 96% | [14]; at 11.0 µM 97% | [14]; at 33.0 µM 96% | [14]; at 100.0 µM 95% | [15]; [18] 98% | [15]; at 50.0 µM 96.1% | [16]; at 1.2 µM 94% | [16]; at 3.7 µM 96% | [16]; at 11.0 µM 97% | [16]; at 33.0 µM 96% | [16]; at 100.0 µM 95%
inactive: [2]; at 1.2 µM 61% | [3]; at 1.2 µM 47% | [4]; at 1.2 µM 60% | [5]; [17] 28% | [6]; at 1.2 µM 50% | [6]; at 3.7 µM 56% | [6]; [17] 10% | [8]; [17] 46% | [9]; at 1.2 µM 21% | [9]; at 3.7 µM 26% | [9]; at 11.0 µM 66% | [10]; [17] -23% | [11]; at 1.2 µM 62% | [11]; [17] 23% | [15]; [17] 48%

CC(C)(Br)C(=O)/C=C/c1ccccc1
active: [1]; at 33.0 µM 73% | [1]; at 100.0 µM 91% | [3]; at 11.0 µM 76% | [3]; at 33.0 µM 88% | [3]; at 100.0 µM 95% | [5]; [18] 93% | [5]; at 50.0 µM 88.3% | [6]; [18] 89% | [6]; at 50.0 µM 95.7% | [7]; at 100.0 µM 97% | [8]; [18] 92% | [8]; at 50.0 µM 91.3% | [10]; [18] 87% | [10]; at 50.0 µM 97.2% | [14]; at 33.0 µM 70% | [14]; at 100.0 µM 80% | [15]; [17] 74% | [15]; [18] 95% | [15]; at 50.0 µM 71.9% | [16]; at 1.2 µM 94% | [16]; at 3.7 µM 95% | [16]; at 11.0 µM 96% | [16]; at 33.0 µM 96% | [16]; at 100.0 µM 97%
inactive: [1]; at 1.2 µM 8% | [1]; at 3.7 µM 21% | [1]; at 11.0 µM 47% | [2]; at 1.2 µM 3% | [2]; at 3.7 µM 9% | [2]; at 11.0 µM 9% | [2]; at 33.0 µM 10% | [2]; at 100.0 µM 17% | [3]; at 1.2 µM 21% | [3]; at 3.7 µM 51% | [4]; at 1.2 µM -2% | [4]; at 3.7 µM -1% | [4]; at 11.0 µM 4% | [4]; at 33.0 µM 7% | [4]; at 100.0 µM 15% | [5]; at 1.2 µM 6% | [5]; at 3.7 µM 11% | [5]; [17] 15% | [5]; at 11.0 µM 26% | [5]; at 33.0 µM 34% | [5]; at 100.0 µM 60% | [6]; at 1.2 µM 5% | [6]; at 3.7 µM 7% | [6]; [17] -14% | [6]; at 11.0 µM 17% | [6]; at 33.0 µM 28% | [6]; at 100.0 µM 48% | [7]; at 1.2 µM 6% | [7]; at 3.7 µM 14% | [7]; at 11.0 µM 27% | [7]; at 33.0 µM 59% | [8]; [17] 68% | [9]; at 1.2 µM -4% | [9]; at 3.7 µM -3% | [9]; at 11.0 µM -5% | [9]; at 33.0 µM 4% | [9]; at 100.0 µM 19% | [10]; [17] 3% | [11]; at 1.2 µM -3% | [11]; at 3.7 µM -7% | [11]; [17] -16% | [11]; at 11.0 µM -7% | [11]; at 33.0 µM -2% | [11]; [18] 63% | [11]; at 50.0 µM 22.1% | [11]; at 100.0 µM 7% | [12]; at 1.2 µM 0% | [12]; at 3.7 µM 3% | [12]; at 11.0 µM 6% | [12]; at 33.0 µM 10% | [12]; at 100.0 µM 18% | [13]; at 1.2 µM 0% | [13]; at 3.7 µM 4% | [13]; at 11.0 µM 10% | [13]; at 33.0 µM 15% | [13]; at 100.0 µM 27% | [14]; at 1.2 µM 24% | [14]; at 3.7 µM 50% | [14]; at 11.0 µM 66%

O=C(Cc1ccccc1)NN1C(=O)C(Cl)C1c1cc(Br)cc(Br)c1O (stereo unspecified)
inactive: [1]; at 1.2 µM 4% | [1]; at 3.7 µM 33% | [2]; at 1.2 µM -9% | [2]; at 3.7 µM -5% | [3]; at 1.2 µM -6% | [3]; at 3.7 µM 1% | [3]; at 11.0 µM 29% | [3]; at 33.0 µM 56% | [3]; at 100.0 µM 59% | [4]; at 1.2 µM -5% | [4]; at 3.7 µM 14% | [5]; at 1.2 µM 2% | [5]; at 3.7 µM 20% | [5]; [17] 13% | [6]; at 1.2 µM -3% | [6]; at 3.7 µM 19%
active: [1]; at 11.0 µM 92% | [1]; at 33.0 µM 93% | [1]; at 100.0 µM 88% | [2]; at 11.0 µM 73% | [2]; at 33.0 µM 94% | [2]; at 100.0 µM 89% | [4]; at 11.0 µM 94% | [4]; at 33.0 µM 95% | [4]; at 100.0 µM 91% | [5]; at 11.0 µM 81% | [5]; at 33.0 µM 91% | [5]; [18] 94% | [5]; at 50.0 µM 97% | [5]; at 100.0 µM 84%
